According to PubChem BioAssay AID1508600 (Functional Genomics Laboratory (NCATS/FGL), 2020):
Among all 53,000 sequences or so, about 3,700 (7%) were called active. The full list was thinned out, with actives kept by preference. A number with no mark means an inactive call.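 How the source made its calls: active means gene knockdowns whose robust z-score for IL-1 alpha signal is at least 2 or at most -2, so actives lie on both sides; inactive means the rest.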

Assay: Components of the Cytosolic LPS Sensing Pathway: Gene Identification via Genome-wide siRNA Screen;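 further: robust z of the log signal after scaling to non-targeting control siRNA wells of the plate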
Settings: RAW264.7 macrophages, IL-1a HTRF, actives lie on both sides, screened at 100 nM (by protocol), cells primed 5 h with Pam3CSK4 first
Method in brief: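 Using IL-1a HTRF as read-out, the screen measured release from RAW264.7 cells after 48h siRNA knockdown (100 nM), 5 h Pam3CSK4 priming and 24 h cytosolic LipidA. Values were expressed relative to negative-control wells as robust z-scores.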

Compared with GGCCUUUCACAACAUAAAATT against Chil6, GGGAGCAGUCUUCCCUCAUTT against Cox8a is lower in z-score: -0.808 for the first, -1.44 for the second.

Going from AGAAAUGCCUCUUCAGUGATT against Olfr884 to GGUCAGCCAGACCAUUUCUTT against Edc3, the z-score falls from 1.59 to -1.27.

Compared with GGAUCUUAUUAUUUGAUCCTT against Mettl15, GGAAGUAGAUUAGAUGGUATT against Akt3 is higher in z-score: -0.671 for the first, 0.52 for the second.

First: GGAAUACCACAUGCUUUUGTT against Ldah
Second: GCUAACCCUCGUUUAGAAGTT against Apol9b
The z-score of the first is lower: -0.288 for the first, 0.529 for the second.

Compared with GGCAUCUUGGAGGAUUUGCTT against Cyrib, GGGUCAAUCAUGAAUGUUUTT against Pak4 is lower in z-score: 0.719 for the first, -1.02 for the second.

Compared with GGGACAUGUUUUGAUAAAGTT against Yy1, GCUUCGGAAUCGGUUACCATT against Alg2 is lower in z-score: -0.591 for the first, -1.28 for the second.

Compared with GGUUGUUUAUGCUUUCUCUTT against Arhgap32, GAUGGUCAUCCUUCCUUUATT against Olfr341 is higher in z-score: -0.766 for the first, -0.737 for the second.

First: GCUUAGACGACUAGACCUGTT against Slit2
Second: GGUGGUCUGAUCGUAGACATT against Lrrc61
The z-score of the first is lower: -0.186 for the first, 0.672 for the second.

First: GGGCUGACUAUUAUUUCAGTT against Cysltr2
Second: GGAAUUUGUGAAAAGAAGUTT against Aldh1a2
The z-score of the first is higher: -0.107 for the first, -0.923 for the second.

First: CGAUAAAAGAGAGAUGAUUTT against Rap1gds1
Second: GGUGGUAAUUUUUCUCAGATT against Agxt2
The z-score of the first is higher: 0.699 for the first, -1.74 for the second.

Going from GGAAAAUCUUAGGAAGAUGTT against Elf4 to GCUUACCCUGACUCCAAUUTT against Dhx33, the z-score falls from -0.39 to -1.76.

Compared with CCAAGGUCUAAAAAAAUAGTT against Adamts19, GGAGGUAACAACAACAGAATT against BC028528 is higher in z-score: -0.907 for the first, 0.7 for the second.

Going from GGUAGAGAACCAUUUGCUGTT against Dtnbp1 to CCAUACAAGAGUGACAGUUTT against Olfr810, the z-score falls from -0.376 to -0.736.

Compared with GGCAAUCCAGGCAAUAUCATT against C1qa, CCAUGUGACAGCAUUGUUGTT against Axin1 is higher in z-score: -0.808 for the first, 0.754 for the second.

First: CCAGAUUAUCCGUUUAAACTT against Ube2e2
Second: GCGUGAGAUACCAUAUUAUTT against Bank1
The z-score of the first is higher: 0.242 for the first, -1.47 for the second.

Going from GGUCUACCUAAAACUGGAGTT against Cbln4 to GGGAGAGAUGUCAUUGCACTT against Eif4a3, the z-score falls from 0.337 to -1.9.

Going from GCGGCUACGUGUUUGACUATT against Csnk1g2 to GCACUUAGACUAUUCCAGGTT against Tph2, the z-score rises from -0.735 to -0.118.

Going from GGUCAGGCUGAGGAAUUCATT against Cyp2s1 to GGAGGAGGCAGAAACAACATT against Tex46, the z-score rises from -0.562 to 1.87.

Going from GCAGAGAGGAUAACUGACCTT against Slc25a44 to GGAAUUCCCAUUGGAAGAATT against Vmn1r232, the z-score rises from -0.723 to 0.0956.

First: GGGACCAAGAAGGAUAACUTT against Flrt1
Second: CCGAUUUAACUGAAUUUGCTT against Acaa2
The z-score of the first is higher: 1.4 for the first, 0.342 for the second.

First: GGACAAGUCGAGUUUCAAGTT against Zfp503
Second: CGGAAGAAUAAAAACCGGCTT against Meaf6
The z-score of the first is higher: 1.98 for the first, 0.601 for the second.

Compared with GGUCUUGUGCAUAAAACAGTT against Ece2, GCAUAUCCUAAACACUGUUTT against Pqlc3 is higher in z-score: -1.06 for the first, -0.966 for the second.

Compared with GCGACUGACCUUCAAACUGTT against Piwil4, CCAGCAAAUGAGAGGUCUGTT against Olfr1024 is higher in z-score: 0.193 for the first, 0.676 for the second.

First: GGACACUUUCCAAUGGUGATT against Npsr1
Second: GCUCUCAUCAGACUUCGAGTT against Zfp202
The z-score of the first is higher: 1.25 for the first, 0.0887 for the second.

Compared with GCGCAUCUAUGAAAAAACATT against Cerk, GCUCAAAAAACCGAAAUGATT against Cd274 is lower in z-score: -0.471 for the first, -1.03 for the second.

Compared with GGUAAAUUCAACUGGAAGGTT against Lyar, GGUUAUCCUCAUUGAUCCGTT against Rpl15 is lower in z-score: 0.194 for the first, 0.0822 for the second.

Compared with GCCUGAUAUCAACAUAGGATT against Pth2r, CCCUGGCCAAACAUAGUGGTT against Efcab12 is lower in z-score: 0.802 for the first, 0.278 for the second.

With GGAGAAAUGAAGAUUGUGGTT against Tmem218 the z-score was -2.31 (active).
For GGUGGCAAAGUGGUGAUCCTT against Fabp7, the z-score was 2.05 (active).
With GAUUUGAGACCCAGAUCAUTT against Gzmm the z-score was 2.08 (active).
In the case of CGAAGUGGUUUUAUGUACUTT against Cdkn2b, the z-score is reported as -2.39 (active).
For CCAUCUUGGAGAUCCUGAUTT against Kat5, the z-score was -2.46 (active).
In the case of “GGAACACACAAUUUUAUCATT against 4933436I01Rik”, the z-score is reported as -2.98 (active).
With CCCUAACUACUUCAUGAAUTT against Paip1 the z-score was -2.11 (active).
With GGAAAUCCAUUGUUUAAAGTT against Wt1 the z-score was 2.01 (active).
With GGUGAAGUUACAGUCAAAUTT against Nolc1 the z-score was 2.54 (active).
With CCAUUCUUAGUUCACUAUATT against Rgcc the z-score was -2.55 (active).
With GGCAGGACACCAUAUGGUUTT against Tedc1 the z-score was -2.16 (active).
With GGGUGAUGCCCUUGAAUCUTT against Twf2 the z-score was 2.48 (active).
With GGAGCUCGAAAAAUUUCAATT against Igfl3 the z-score was 2.13 (active).
With GGCUGUAAAACUCUGGUUUTT against Vmn1r195 the z-score was 2.82 (active).
For UAAAUGAGCUCGUAAUCUUTT against Olfr874, the z-score was 3.23 (active).
